Laboratory results as given in ChEMBL document CHEMBL3988442, “University of Dundee, Small-Polar-MMV Screening Library” (2021).
The campaign covered roughly 48,000 compounds. About 13,000 (27%) showed an effect of 50% or more. Some of the results follow.

test system: Wolbachia pipientis; assay: Anti-Wolbachia Cell-Based Screen; format: functional; set-up: scale not given: in the data most compounds retested in dose-response had high values; details: 5 µM

Row | SMILES | Percent Effect [%]
1 | Cc1ccccc1OCC(O)CN1CCC(Cn2cccn2)CC1 (stereo not given) | 111.1
2 | Cc1ccc2c(n1)N(C)CCN(C(=O)NC(C)C)C2.O=C(O)C(F)(F)F | -4.064
3 | CN(C)C(=O)C1CCC2(CCN(C(=O)Nc3ccc(F)cc3)CC2)O1 (stereo not given) | 104.3
4 | Cc1ccc(C2(O)CCN(Cc3nc(C)n4ccccc34)CC2)nc1 | -9.121
5 | COc1ccc(NC(=O)NCC(O)c2ccccc2F)c(OC)c1 (stereo not given) | 84.27
6 | Cc1ccc(Sc2ccc(N3CCCC(C(=O)O)C3)nn2)cc1 (stereo not given) | -25.21
7 | COCc1cccc(CNC(=O)c2c(C)noc2C(C)C)c1 | 76.98
8 | Cc1ccc2oc(C(=O)N3CCc4nnc(N(C)C)cc4C3)cc2n1 | -8.128
9 | O=C(O)c1cc(-n2cc3c(n2)CCC3)cc(S(=O)(=O)NC2CCCC2)c1 | -14.64
10 | CC(C)Oc1ccc(C(=O)NCc2ccc3c(c2)CCCN3C)cn1 | 82.05
11 | Cc1ccn(-c2ccc(NCc3ccccc3F)nn2)n1 | -4.619
12 | O=S(=O)(Nc1cn[nH]c1)c1ccc(Br)c(F)c1 | -16.59
13 | O=C1O[C@@H]2CN(Cc3cccc(O)c3)C[C@@H]2N1CCCN1CCOCC1 | 15.85
14 | Cc1cncc(C2CCN(C(=O)c3ccc(-n4cccn4)nc3)CC2)n1 | 157.3
15 | O=C(c1ccoc1)N1CCC(NCc2cccnc2)CC1 | -13.71
16 | O=C(O)C(F)(F)F.c1cc(CN2C[C@H](OCC3CCOCC3)[C@H]3COC[C@H]32)co1 | 84.18
17 | Cn1cc(CN2C[C@@H]3COC[C@]3(CNC(=O)c3ccco3)C2)cn1.O=C(O)C(F)(F)F | -7.864
18 | CCC(CNC(=O)Nc1cnn(CC)c1)N1CCCC1 (stereo not given) | -8.538
19 | CCOCc1nnc(NCc2ccsc2)o1 | -11.46
20 | Cn1ccnc1CN1CCN(CC(O)c2ccco2)CC1 (stereo not given) | 3.847
21 | COc1nc2c(cc1C(=O)NCCc1nc(C)c(C(=O)O)s1)CCC2 | -5.377
22 | c1cc(N2CCC(c3nnc(Cn4ccnc4)n3C3CC3)CC2)ccn1 | -8.252
23 | CN(C[C@@H]1CCC[C@@H]2CN(c3ncccn3)C[C@@H]21)C1CC1.O=C(O)C(F)(F)F | 9.93
24 | Cc1ncc2c(n1)CCN(Cc1nc3ccccc3o1)C2 | 7.952
25 | Cc1csc2nc3n(c(=O)c12)CCN(C(=O)c1ccncc1)CC3 | 0.2415

Row | SMILES | Percent Effect [%]
26 | O=S(=O)(NCCN1CC=CC1)c1ccc(Cl)cc1 | -10.33
27 | CCOCc1ccc(CNc2nc(OC)ncc2Cl)cc1 | -6.174
28 | Cc1ccsc1[C@@H]1CCN(C(=O)CCc2nc3ccccc3[nH]2)C[C@H]1O | -8.794
29 | O=C(C1CC=CC1)N1CC[C@@H]2O[C@H](COCC3CCOCC3)CC[C@@H]21 | 2.259
30 | CC1CCN(C(=O)[C@@H]2C[C@H]3OCC[C@H]3N(Cc3ccoc3)C2)CC1.O=C(O)C(F)(F)F | -6.203
31 | CC(NC(=O)Nc1cccnc1N1CCCC1)c1ccccn1 (stereo not given) | 9.094
32 | CO[C@@H]1CCN(C(=O)Cc2ccsc2)[C@H]1Cc1cccnc1.O=C(O)C(F)(F)F | 94.83
33 | CN(C)C(=O)C1CN(Cc2ccc(C#N)cc2F)c2ccccc2O1 (stereo not given) | -1.206
34 | Fc1ccc(-n2cccn2)c(CN2CCCCC2CCn2ccnc2)c1 (stereo not given) | 6.266
35 | CC(C)Cc1nc(CN2CC(=O)N(C)c3ccccc3C2=O)no1 | -12.92
36 | COCCN(C/C=C/c1ccccc1)Cc1[nH]cnc1C | 0.6053
37 | Cc1cc(N(C)C)nc(N2CCn3c(nnc3C3CC3)C2)n1 | -9.903
38 | COc1ccc(C(CN2CCN(C)CC2)Nc2ncccn2)cc1 (stereo not given) | -1.255
39 | CCN1CCCC1CN(Cc1ccon1)CC1CCN(CCOC)CC1 (stereo not given) | 1.475
40 | Cc1ccc(C#N)c(N2CCC3(CCCN(C4CCOCC4)C3=O)C2)n1 (stereo not given) | 93.97
41 | Cc1ccc(F)cc1NC(=O)NCC(C)N1CCOCC1 (stereo not given) | 9.148
42 | Cn1cccc1-c1cc(C(=O)N2CCCC2c2cccnc2)[nH]n1 (stereo not given) | -7.739
43 | Cc1ccc(-c2noc(CN3CCC(N4CCNC4=O)CC3)n2)cc1 | 76.33
44 | COC(=O)[C@@H](Nc1nc(C2CCCC2)nc2c1cnn2C)[C@@H](C)O | -8.342
45 | COc1cccc(C(O)Cn2ncc3ncccc3c2=O)c1 (stereo not given) | -14.22
46 | Cc1ccc(OCCN(C)Cc2nccn2C)c(C)c1 | 1.849
47 | CC(=O)N(C)c1nc(Cn2nnnc2C2CCCC2)cs1 | 98.73
48 | CN(Cc1cccc(F)c1)C(=O)CS(=O)(=O)Cc1ccc(Cl)c(Cl)c1 | 7.071
49 | COCC(=O)N1CCOC2(CCCN(c3cnccn3)C2)C1.O=C(O)C(F)(F)F (stereo not given) | -12.12
50 | CCOc1ccccc1C(=O)N1CCCC(O)(CN(C)C)C1 (stereo not given) | 8.806

Row | SMILES | Percent Effect [%]
51 | Cc1ccc(CN2CCOC3(COCCN(C(C)C)C3)C2)s1.O=C(O)C(F)(F)F.O=C(O)C(F)(F)F (stereo not given) | -2.418
52 | CN(C)Cc1ccnc(C2CN(CCCc3ccccc3)CCO2)n1 (stereo not given) | 114
53 | CC(C)NC(=O)CC(C)NCc1ccc(F)cc1Cl (stereo not given) | 10.92
54 | CCn1cc(CN2CCCC3(CCC(=O)N(CCC(C)C)C3)C2)cn1 (stereo not given) | -5.478
55 | CCOCCN1CCN(c2ncccc2C#N)CC1CC (stereo not given) | 98.03
56 | CCc1noc(CS(=O)(=O)CC=C(C)C)n1 | -4.555
57 | CC(c1nc(C2CC2)no1)N(C)Cc1ccc2c(c1)OCCO2 (stereo not given) | 0.3167
58 | O=C(c1cnc(Nc2ccccc2)nc1)N1CCS(=O)(=O)CC1 | 6.856
59 | CCCNC(=O)c1ccc2c(c1)C(=O)N(CC(C)C)C2=O | 12.13
60 | Cl.Cl.O=C(CN1CCN(CC(O)C2CC2)CC1)NCc1ccccc1Cl (stereo not given) | 116.4
61 | CCN1C(=O)CCC12CCCN(S(=O)(=O)c1cccc(C)c1)CC2 (stereo not given) | -13.05
62 | CC1CCN(S(=O)(=O)N2CCc3sccc3C2)CC1 | 3.018
63 | CCCNC(=O)C1CCN(Cc2csc(C(C)(C)C)n2)CC1 | -3.863
64 | Cc1cc(-c2ccc(C(C)N3CCCCC3)cc2)cnc1N (stereo not given) | 11.64
65 | N[C@@H](Cc1c[nH]cn1)C(=O)N1CCC(Oc2ccc(Cl)cc2)CC1 | 129.2
66 | O=C(C1CCCC1)N1C[C@@H]2CCN(c3cccnc3)C[C@@H]2C1.O=C(O)C(F)(F)F | -15.19
67 | CCC(=O)Nc1cc(Br)cnc1OCC(F)(F)F | -13.83
68 | Cn1c(CCNC(=O)Nc2cn[nH]c2)nc2ccc(F)cc21 | -27.77
69 | Cl.O=C(C1CCC1)N1C[C@@H](c2ccsc2)[C@@H]2CN(C3CCCC3)CC[C@@H]21 | 127.5
70 | COc1ccccc1N1CCN(C(=O)Cn2nc(C)cc2C)CC1(C)C | -9.26
71 | CS(=O)(=O)NCCC(=O)N1Cc2cnc(-c3ccccc3)nc2C1 | 16.59
72 | C=Cn1cc(CN2CCc3nc(-c4cccnc4)nc(O)c3C2)c(C)n1 | 93.89
73 | O=C(O)c1ccc(N2CCC(Cc3ccccc3)CC2)nn1 | 3.318
74 | CN(C)Cc1nc(C(C)(C)NC(=O)c2ccnn2C)no1 | 0.5486
75 | CN(CCS(C)(=O)=O)C1CCCN(Cc2noc(C3CC3)n2)C1 (stereo not given) | 107.2

Row | SMILES | Percent Effect [%]
76 | CCc1cnc(N2CCC3(CCN(CC)C3=O)CC2)nc1 | -13.53
77 | CC(C)[C@H]1CN(c2ccncc2)C[C@@H]1NC(=O)C1(C#N)CCOCC1 | 98.03
78 | Cc1ccc(C(=O)N2CCc3ncnc(-c4cnn(C)c4)c3CC2)cn1.O=C(O)C(F)(F)F | 114
79 | O=C(C[C@H]1[C@H]2CN(C(=O)Cc3ccccn3)C[C@@H]12)Nc1cccnc1 | -5.449
80 | c1cc2c(c(-c3cc(N4CCOCC4)ncn3)c1)CCNC2 | 6.934
81 | O=C(NCCN1CCOCC1)NCC(O)c1cccc(F)c1 (stereo not given) | -0.6049
82 | Cc1nn(C)c2nc(N(Cc3nccs3)C3CC3)sc12 | 96.11
83 | COCc1cn(CC2CCN(Cc3nc(C)c[nH]3)CC2)nn1 | 122.2
84 | CN(C)CCNc1ncccc1CNC(=O)Nc1cc(F)cc(F)c1 | -8.67
85 | CCCC(O)CN1CCC(=O)N(CC)Cc2cc3c(cc21)OCO3 (stereo not given) | 85.4
86 | COc1ccc(-c2nnc(CN3CCCC3Cn3cncn3)o2)cc1 (stereo not given) | 93.03
87 | CC(C)(Oc1ccc2c(c1)CCCC2=O)C(=O)NCc1ccco1 | -1.632
88 | COc1ccc(CN(C)C2CCN(C(=O)C(C)C)CC2)c2cccnc12 | -16.31
89 | c1cc(CNCc2cccc3c2OCCO3)cc(Cn2cncn2)c1 | 82.82
90 | Cc1cccc(COc2ccc(C(C)NC(=O)CNC(N)=O)cc2)c1 (stereo not given) | 98.3
91 | CO[C@@H]1CCN(Cc2nccs2)C[C@@H]1Cc1cccc(C)c1.O=C(O)C(F)(F)F | -16.54
92 | CC(C#N)CNS(=O)(=O)c1ccc(Br)c(F)c1 (stereo not given) | 3.318
93 | CNC(=O)c1n[nH]c2c1C(c1cccc3nsnc13)CC(=O)N2 (stereo not given) | 1.687
94 | Cc1noc(C)c1CC(=O)OCc1nc(N)c2ccccc2n1 | -18.91
95 | Cc1c(C(=O)N2CCC(N3CCCCC3)CC2)n(C)c2ccc(Cl)cc12 | 0.1052
96 | O=C(c1cc(COc2ccc3c(c2)OCO3)[nH]n1)N1CCCC(O)C1 (stereo not given) | -9.09
97 | CCOC(=O)c1n[nH]cc1CN1CCOC(Cc2ccc(F)cc2)C1 (stereo not given) | -1.908
98 | CC(C)N(C)C(=O)c1ccc(Cl)c(NC(=O)CCN2C(=O)CCC2=O)c1 | -4.274
99 | CC1=Nc2c(c(=O)[nH]n2C2CCCC2)C(c2ccc(C(=O)O)cc2)S1 (stereo not given) | 117.5
100 | Cc1ccc(C(C(=O)N2CC(c3ccccn3)C2)N(C)C)cc1 (stereo not given) | 13.16
